The panel holds about 83,000 compounds, 20% with a hit somewhere; the sample as a whole holds those more often.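 Testing used 96-well plates and a 48-hour single-concentration exposure. Example: -40 means 40% of the starting cells died.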 A number with no mark means an inactive call. Activity calls are given as the source filed them. How the source made its calls: active means growth percent below 10; inactive means the rest.
Columns and labels:
Assay in all cases: NCI-60 one-dose screen, 48 h (100 = growth as untreated, 0 = no growth, -100 = all killed)
Details in all cases: 10 µM unless noted
[1] = system: SR leukemia
[2] = system: RPMI-8226 leukemia
[3] = system: OVCAR-8 ovarian
[4] = system: OVCAR-5 ovarian
[5] = system: OVCAR-4 ovarian
[6] = system: SK-OV-3 ovarian
[7] = system: IGROV1 ovarian
[8] = system: OVCAR-3 ovarian
[9] = system: NCI/ADR-RES ovarian

Row | Structure (SMILES) | growth [1] | growth [2] | growth [3] | growth [4] | growth [5] | growth [6] | growth [7] | growth [8] | growth [9]
1 | CN(C)c1ccc(/C=c2\s/c(=C\C(=O)C(C)(C)C)[nH]c2=O)cc1 | 92.1% | 104% | 102% | 99.7% | 85.3% | 100% | 88.5% | 102% | 103%
2 | OCCOCC(F)(F)F | 78.7% | 90.2% | 116% | 96% | 100% | 113% | 113% | 109% | 106%
3 | COc1ccc(-c2nnc(NC(=O)CN3CCN(c4cc5c(cc4F)c(=O)c(C(=O)O)cn5C4CC4)CC3)s2)cc1OC | 102% | 102% | 98.4% | 106% | 104% | 98.6% | 104% | 106% | 103%
4 | O=C(NCCNc1nccc(-c2c(-c3cccc(O)c3)nc3sccn23)n1)c1ccccc1 | 68% | 76.8% | 66.6% | 90.6% | 98% | 65.1% | 57.4% | 92.3% | 99.7%
5 | O=S1(=O)N(CCNc2nccc(-c3c(-c4cccc(O)c4)nc4sccn34)n2)CCN1Cc1ccccc1 | 55.4% | 47.4% | 48.3% | 113% | 110% | 52.9% | 51.9% | 64.9% | 74%
6 | COC1OCC(OS(=O)(=O)c2ccc(C)cc2)C(OC(=O)c2ccccc2)C1OC(=O)c1ccccc1 (configuration not stated) | 39.6% | 45.5% | 69.3% | 72.5% | 57% | 86.1% | 37.8% | -12.4% (active) | -6.71% (active)
7 | O=[N+]([O-])c1cccc(C(c2ccccc2)c2ccccc2)c1 | 78.3% | 82.9% | 98% | 85.6% | 98.2% | 95.6% | 84.5% | 98.3% | 95.8%
8 | CCc1cccc(-c2ccccc2)c1 | 52.4% | 80.5% | 101% | 104% | 101% | 103% | 107% | 109% | 111%
9 | COc1cccc(-c2nc3sccn3c2-c2ccnc(NCCNC(=O)c3ccccc3)n2)c1 | 79.8% | 41.6% | 62.5% | 99.1% | 109% | 88.5% | 69.2% | 89.1% | 70.5%
10 | O=S(=O)(CCN1CCOCC1)Nc1cncc(-c2ccc3ncnc(Nc4ccc(F)c(Cl)c4)c3c2)c1 | 90% | 82.4% | 72.8% | 69.3% | 82.2% | 33.5% | 10.8% | 50.6% | 87.3%
11 | O=C(N/N=C/c1ccccc1O)c1ccccc1O | 17.1% | 37.4% | 25.1% | 55.3% | 24.3% | 47.7% | 24.3% | 39.8% | 21%
12 | COc1cccc(/C=N/C(=S)NC2(C)C3CCC(C3)C2(C)C)c1O (configuration not stated) | 38.4% | 73.5% | 85.4% | 102% | 45.5% | 102% | 64.3% | 73.2% | 83.7%
13 | Nc1ncnc2c1ccn2-c1cccc(NC(=O)c2cccc(C(F)(F)F)c2)c1 | 54.6% | 52.9% | 78% | 81.4% | 68.7% | 93.3% | 87.5% | 80% | 78.4%
14 | C=CCn1c(SCC(=O)Nc2ccc(/C(C)=N\O)cc2)nnc1-c1cc(-c2ccc(OC)cc2)nc2ccccc12 | 33.8% | 17.3% | 15.3% | 79.4% | 53% | 52.8% | 11.1% | 37% | 13.7%
15 | COc1cc(Br)c(-c2nc(-c3ccccc3)c(-c3ccccc3)n2Cc2ccccc2)cc1OC | 47.3% | 40.8% | 55% | 77.1% | 48.6% | 39.5% | 49.4% | 68.6% | 48.9%
16 | CC(Cl)(CCl)CS(=O)(=O)c1ccc(Cl)cc1 (configuration not stated) | 96.2% | 99.8% | 97.4% | 113% | 111% | 102% | 115% | 110% | 110%
17 | Nc1nccc2c1ccn2-c1ccc(NC(=O)c2ccc(N3CCOCC3)c(C(F)(F)F)c2)cc1 | 14.9% | -29.9% (active) | 28% | 14.2% | 77.4% | 48.4% | 35.8% | 46% | 49.3%
18 | O=C(Nc1cccc(-n2ccc3c(NC(=O)c4ccccc4)nccc32)c1)Nc1ccc(Cl)c(C(F)(F)F)c1 | -11.6% (active) | -35% (active) | 4.34% (active) | 27.6% | 73.7% | 7.74% (active) | 16.7% | -21.1% (active) | -10.9% (active)
19 | COc1ccc(-c2nn(-c3ccc(NC(=O)c4ccc(Cl)c(C(F)(F)F)c4)cc3)cc2-c2ccncc2)cc1Cl | 7.78% (active) | -38.2% (active) | 46.5% | 46.5% | 93.9% | 58.1% | 44.8% | 24% | 35.7%
20 | Cc1cn(-c2cc(C(=O)Nc3cccc(-n4ccc5c(NC(=O)c6ccccc6)nccc54)c3)cc(C(F)(F)F)c2)cn1 | -24.9% (active) | -51.7% (active) | 4.81% (active) | 35.6% | 75.7% | 13.1% | 7.51% (active) | -67.7% (active) | 4.71% (active)
21 | COc1ccc(-c2c(C#N)cnc(N)c2-c2nc3cc(C)c(C)cc3[nH]2)cc1 | 20.2% | 81.3% | 43.6% | 102% | 50.7% | 46% | 36.4% | 55.7% | 50.2%
22 | CC/C(=C(\CC)c1ccc(OCCN(CC)CC)cc1)c1ccc(OCCN(CC)CC)cc1 | -8.6% (active) | 18.3% | 53.3% | 38.7% | 38.1% | 64.2% | 59.9% | 45.5% | 57.6%
23 | O=C(Nc1ccc(-n2ccc3c(NC(=O)c4ccccc4)nccc32)cc1)Nc1ccc(Cl)c(Cl)c1 | -30.3% (active) | -49.6% (active) | -45% (active) | 50% | -4.39% (active) | 59.7% | 4.31% (active) | -79.6% (active) | -34.4% (active)
24 | O=c1c2ccccc2sc2c(N3CCCC3)nc3ccccc3c12 | 81.5% | 92.8% | 93.6% | 112% | 95.2% | 118% | 85.8% | 107% | 102%
25 | COc1ccc(-c2nn(-c3ccc(NC(=O)c4cc(C(F)(F)F)cc(C(F)(F)F)c4)cc3)cc2-c2ccncc2)cc1Cl | 73.6% | 10.7% | 68.2% | 64% | 90.5% | 78.4% | 74.7% | 60.1% | 63.5%
26 | O=C(Nc1cccc(-n2ccc3c(NC(=O)c4ccccc4)nccc32)c1)c1cccc(C(F)(F)F)c1 | 1.05% (active) | -36.1% (active) | 3.8% (active) | 32.5% | 72.9% | 12.1% | 15.9% | -8.09% (active) | -1.18% (active)
27 | COc1cc(-c2nc(N)n(CC(=O)Nc3ccc(/C(C)=N\O)cc3)n2)cc(OC)c1OC | 83% | 94.3% | 74.3% | 114% | 112% | 87.9% | 96.8% | 106% | 105%
28 | O=C(/C=C/c1ccccc1)Oc1ccc(/C=C/c2cc(OC(=O)/C=C/c3ccccc3)cc(OC(=O)/C=C/c3ccccc3)c2)cc1 | 92% | 99.8% | 84.7% | 96.6% | 100% | 86.5% | 98.6% | 107% | 103%

Reference: PubChem BioAssay (NCI)
